# Data: the supplement of paper PMC6555819
# How the values were obtained:
# Test in all cases: PBM binding z-score (relative to random genomic background probes); higher = stronger binding; sequences stand for … in GC…GCGATTGACAGCGTAGAATGAAGG
# [1] = system: FXR:RXRa (NR concentration 270 nM, RXRa partner concentration 90 nM)
# Summary of the method: (§1)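 Random background probes are the reference for binding z-scores. These scores derive from regression-normalized fluorescence on custom Agilent 4×180K protein-binding microarrays incubated 1 h with ligand-free nuclear receptor dimers. Binding was detected with antibodies against each partner (one per run).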
# [2] = system: LXRa:RXRa (NR concentration 270 nM, RXRa partner concentration 90 nM)
# Summary of the method: as §1
# [3] = system: LXRa homodimer (NR concentration 270 nM)
# Summary of the method: as §1
# [4] = system: LXRb:RXRa (NR concentration 270 nM, RXRa partner concentration 90 nM)
# Summary of the method: as §1
# [5] = system: LXRb homodimer (NR concentration 270 nM)
# Summary of the method: as §1
# [6] = system: PPARa:RXRa (NR concentration 270 nM, RXRa partner concentration 90 nM)
# Summary of the method: as §1
# [7] = system: PPARg:RXRa (NR concentration 180 nM, RXRa partner concentration 90 nM)
# Summary of the method: as §1
# [8] = system: PPARg:RXRa 270nM:90nM, anti-RXR (NR concentration 270 nM, RXRa partner concentration 90 nM)
# Summary of the method: as §1
# [9] = system: PPARg:RXRa 30nM:10nM, anti-RXR (NR concentration 30 nM, RXRa partner concentration 10 nM)
# Summary of the method: as §1
# [10] = system: PPARg:RXRa 90nM:30nM, anti-RXR (NR concentration 90 nM, RXRa partner concentration 30 nM)
# Summary of the method: as §1
# [11] = system: PPARg:RXRa DBDmut IVT, anti-RXR (DBD mutation: RXRa K156A/R161A, NR concentration 270 nM, RXRa partner concentration 90 nM)
# Summary of the method: as §1
# [12] = system: PPARg:RXRa IVT, anti-PPARg (NR concentration 270 nM, RXRa partner concentration 90 nM)
# Summary of the method: as §1
# [13] = system: PPARg DBDmut:RXRa IVT, anti-PPARg (DBD mutation: PPARg1 K132A/R137A, NR concentration 270 nM, RXRa partner concentration 90 nM)
# Summary of the method: as §1
# [14] = system: PPARg DBDmut IVT, anti-PPARg (DBD mutation: PPARg1 K132A/R137A, NR concentration 270 nM)
# Summary of the method: as §1
# [15] = system: PPARg homodimer (NR concentration 180 nM)
# Summary of the method: as §1
# [16] = system: PXR:RXRa (NR concentration 270 nM, RXRa partner concentration 90 nM)
# Summary of the method: as §1
# [17] = system: PXR homodimer (NR concentration 270 nM)
# Summary of the method: as §1
# [18] = system: RARa:RXR (NR concentration 270 nM, RXRa partner concentration 90 nM)
# Summary of the method: as §1
# [19] = system: RARa homodimer (NR concentration 270 nM)
# Summary of the method: as §1
# [20] = system: RARb:RXRa (NR concentration 270 nM, RXRa partner concentration 90 nM)
# Summary of the method: as §1
Sequence,PBM binding z-score [1],PBM binding z-score [2],PBM binding z-score [3],PBM binding z-score [4],PBM binding z-score [5],PBM binding z-score [6],PBM binding z-score [7],PBM binding z-score [8],PBM binding z-score [9],PBM binding z-score [10],PBM binding z-score [11],PBM binding z-score [12],PBM binding z-score [13],PBM binding z-score [14],PBM binding z-score [15],PBM binding z-score [16],PBM binding z-score [17],PBM binding z-score [18],PBM binding z-score [19],PBM binding z-score [20]
TCGAGTAGGTTAGGCGGGGCATTCAGCCAACATA,0.223,0.211,-0.616,0.946,0.912,0.687,-0.0188,0.886,0.825,0.705,1.73,1.84,0.466,0.361,-0.143,0.191,-0.273,0.0737,-0.554,0.48
TGACCAAGGTGAAGGTCGTTGATCCCTCTGTAGA,2.13,1.77,-0.327,1.57,-1.14,2.49,2.18,3.17,0.953,2.49,1.27,2.71,-0.305,-0.387,0.818,1.26,-0.313,1.8,-0.922,2.11
CCTCGGAGGACAACAGGAGGTTAGAGCTGCCAGA,-0.155,-0.0847,-0.064,-0.556,-0.957,-0.226,0.177,-0.821,-0.597,-0.982,-0.279,-0.491,-1.7,-1.73,-0.214,-0.222,-0.363,-0.127,-0.352,1.32
ATCGTAAGGTCGAAGGTGAGTATACCCACCCGAA,2.6,1.9,-0.314,1.71,0.36,3.41,3.62,3.7,1.42,3.36,-0.143,1.54,1.22,-0.311,1.79,1.87,-0.0484,3.33,0.0373,2.74
TCTTGTAGATCAACAGTAGGTTAAGAAAGATCGA,0.361,0.659,0.0852,0.659,-0.18,1.13,0.249,1.49,2.78,2.39,2.46,1.72,0.934,0.698,0.243,0.284,-0.303,0.504,0.265,0.132
TTAACAAGGTGAAGGTCGTTGATCCCTCTGTAGA,2.23,1.78,-0.258,1.35,-0.562,2.91,2.42,3.09,1.5,2.65,2.79,3.4,0.419,0.266,0.4,1.35,0.014,1.82,-0.625,2.03
AGAATGAGGGTACCAAAGATCAGGGAAACGCTTG,-0.148,2.43,-0.475,0.326,-0.167,1.18,1.28,1.52,0.506,1.19,1.95,1.35,0.283,0.511,-0.237,-0.107,0.0728,0.253,0.0319,0.552
TCTTGTAGATCAACAGGAGGTCAAGAAAGATCGA,2.21,3.53,3.02,3.32,0.366,3.71,1.04,2.25,2.55,2.35,1.49,2.17,0.588,0.144,1.8,3.74,0.715,4.01,0.649,2.84
CAAACTAGGTCACCGGAAGGTCAAAGCCCGCATG,6.08,5.95,4.27,5.11,1.45,6.06,9.85,7.89,5.9,7.57,8.25,8.78,2.12,2.03,5.32,5.67,1.53,7.16,2.71,5.32
ATCTCTAGGTAAAGATATTTCAGTGAATGCAAAT,0.207,0.268,0.422,0.346,0.74,0.352,0.976,0.732,0.499,0.83,2.46,1.88,1.53,1.33,0.424,0.367,0.337,0.994,1.26,0.0831
TAGCCTAGGTTATTGGGCCAGTATAGTACGCATC,-0.0933,0.0825,-0.331,0.173,-0.786,1.61,1.5,1.51,-0.136,0.762,2.14,2.87,-0.637,0.0704,-0.257,0.000197,-0.646,0.299,-1.1,0.689
AGGATGAGGTTATTAAGATCAGGGAATTGCGGTC,2.1,1.84,0.789,1.65,0.764,2.29,1.06,1.24,0.391,0.788,0.511,0.741,0.904,0.665,1.83,1.69,1.82,1.53,0.954,1.72
CCTATTAGTTCACCATAAGGGCAACCGAAGCTCG,1.35,2.07,0.985,1.29,0.844,1.67,0.515,0.652,-0.043,0.491,0.837,0.596,0.806,0.145,1.92,2.63,1.48,2.33,1.26,3.21
CCTATTAATTGACCATAAGGGCAACCGAAGCTCG,0.865,0.6,1.66,0.747,0.711,0.737,0.586,0.878,0.302,0.73,0.352,0.562,0.908,0.978,2.66,0.673,1.92,1.11,3.76,1.42
